The source holds several records for some structures; these can differ, active in one and inactive in another. Calls of active or inactive are those of the source. How the source made its calls: active means hit-call score of the fitted dose curve at least 0.9, where 1 is the maximum; inactive means score below 0.9.
molecular target: Transcriptional activator Myb (Homo sapiens) (UniProt P10242); assay: ATG_Myb_CIS: Attagene CIS-FACTORIAL HepG2 Assay for human Myeloblastosis (Myb) Proto-Oncogene Transcription Factor (AID 2282986); details: HepG2 Attagene CIS-FACTORIAL Myb reporter transcription; actives raise or lower the signal
Sequence (P10242 whole entry, looked up): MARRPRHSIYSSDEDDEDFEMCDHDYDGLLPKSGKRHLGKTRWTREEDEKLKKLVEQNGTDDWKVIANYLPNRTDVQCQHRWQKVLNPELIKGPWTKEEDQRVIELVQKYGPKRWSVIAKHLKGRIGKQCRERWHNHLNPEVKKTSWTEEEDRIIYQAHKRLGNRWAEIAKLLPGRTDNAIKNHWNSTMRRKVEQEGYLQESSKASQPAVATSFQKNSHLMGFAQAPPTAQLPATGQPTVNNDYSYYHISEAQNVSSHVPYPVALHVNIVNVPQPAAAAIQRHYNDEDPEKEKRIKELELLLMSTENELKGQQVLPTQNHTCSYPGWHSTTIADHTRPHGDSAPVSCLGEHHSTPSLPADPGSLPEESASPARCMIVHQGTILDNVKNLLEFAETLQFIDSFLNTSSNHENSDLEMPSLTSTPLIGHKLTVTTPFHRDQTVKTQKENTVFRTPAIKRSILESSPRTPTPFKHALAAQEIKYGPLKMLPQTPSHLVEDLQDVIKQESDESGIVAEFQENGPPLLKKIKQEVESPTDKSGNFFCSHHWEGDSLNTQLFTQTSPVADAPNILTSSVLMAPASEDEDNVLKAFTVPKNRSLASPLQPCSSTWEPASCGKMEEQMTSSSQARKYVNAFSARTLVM
Experimental: ATG_CIS is a cell-based, multiplexed-readout assay that uses HepG2, a human liver cell line, with measurements taken at 24 hours after chemical dosing in a 24-well plate.ATG_Myb_CIS is one of 52 assay component(s) measured or calculated from the ATG_CIS assay. It is designed to make measurements of mRNA induction, a form of inducible reporter, as detected with fluorescence intensity signals by Reverse transcription polymerase chain reaction (RT-PCR) and Capillary electrophoresis technology.Data from the assay component ATG_Myb_CIS was analyzed into 1 assay endpoint. This assay endpoint, ATG_Myb_CIS, was analyzed with bidirectional fitting relative to DMSO as the negative control and baseline of activity. Using a type of inducible reporter, measures of mRNA for gain or loss-of-signal activity can be used to understand the reporter gene at the transcription factor-level as they relate to the gene MYB. Furthermore, this assay endpoint can be referred to as a primary readout, because this assay has produced multiple assay endpoints where this one serves a reporter gene function. To generalize the intended target to other relatable targets, this assay endpoint is annotated to the dna binding intended target family, where the subfamily is MYB proteins.
Human liver HepG2 cells are transiently transfected with multiple reporter transcription units (MRTUs) in 6-well plates using FuGene 6 reagent (Roche; 3 ml FuGene/1 mg DNA). The MRTU constructs are regulated by a cis-regulating element (promoter). […] A major difference between the CIS and TRANS system is that in CIS activities of endogenous TFs are measured, whereas the TRANS assay evaluates changes in activities of exogenous, chimeric NR-Gal4 proteins. […] At the end of 24 hour incubation, total RNA was isolated using TriZol reagent (Invitrogen). The isolated RNA is then reverse-transcribed using oligo(dT) primer and Mo-MLV reverse transcriptase (Invitrogen) with DNAse I (Ambion) treatment for 30 min. The one-tenth of the produced cDNA was amplified by PCR using Taq DNA polymerase (Invitrogen) and two reporter sequence-specific primers. The PCR products were fluorescently labeled by primer extension with 6-arboxyfluorescein (6-FAM) 5'-labeled reporter sequence-specific primer (2 min at 95 C, 20 s at 68 C and 10 min at 72 C) and these products were digested with 5U of HpaI (New England Biolabs) for 2h at 37 C. The fragments were purified using Qiaquick PCR columns (Qiagen), analyzed on an ABI 3130xL genetic analyzer (Applied Biosystems) with peak positions identified by using a set of X-rhodamine (ROX)-labeled MapMarker1000 molecular weight standards (BioVentures). The raw capillary electrophoresis data was processed using Attagraph software (Attagene).

Structure (SMILES)	outcome	AC50
O=C(O)C(F)(F)C(F)(F)C(F)(F)C(F)(F)C(F)(F)C(F)(F)C(F)(F)C(F)(F)C(F)(F)C(F)(F)F	inactive	154 µM (active)
c1cc[c]([Hg][c]2ccccc2)cc1	inactive	
COc1ccc(OC)c(C=O)c1	inactive	
COP(=S)(OC)Oc1c(Cl)cc(C)cc1Cl	inactive	
C=CC(=O)N(C)C	inactive	
CCSC(C)CC1CC(=O)C(C(CC)=NOC/C=C/Cl)=C(O)C1 (stereo not given)	inactive	
O=C/C=C/c1ccccc1	inactive	
CCc1ccccc1C	inactive	
O=C(c1ccccc1)C(Cl)Cl	inactive	
Nc1ccc(Cl)cc1C(=O)c1ccccc1	inactive	
COC(=O)Cc1ccccc1	inactive	
ClCCBr	inactive	
Cn1sc(Cl)cc1=O	inactive	
CC(C)(c1ccc(OCC2CO2)cc1)c1ccc(OCC2CO2)cc1 (stereo not given)	inactive	
CCOC(=O)Nc1cccc(OC(=O)Nc2ccccc2)c1	inactive	
CC(C)(C)c1cc(O)ccc1O	inactive	
CCCCC(CC)CO[N+](=O)[O-] (stereo not given)	inactive	
O=C(OC1CCCCC1)c1ccccc1C(=O)OC1CCCCC1	inactive	
CC1(C)CCC(Cc2ccc(Cl)cc2)C1(O)Cn1cncn1 (stereo not given)	inactive	
COP(=S)(OC)Oc1cc(Cl)c(Cl)cc1Cl	inactive	

Structure (SMILES)	outcome	AC50
[O-][Cl+2]([O-])O	inactive	
CN(C)P(=O)(N(C)C)N(C)C	inactive	
COP(=S)(OC)Oc1ccc(S(=O)(=O)N(C)C)cc1	inactive	
ClC(Cl)=C(Cl)C(Cl)=C(Cl)Cl	inactive	
COc1ccccc1OC	inactive	
O=S(=O)(c1ccc(Cl)cc1)c1ccc(Cl)cc1	inactive	
C=CC#N	inactive	
ClC1(Cl)C2(Cl)C3(Cl)C4(Cl)C(Cl)(Cl)C5(Cl)C3(Cl)C1(Cl)C5(Cl)C24Cl (stereo not given)	inactive	
CCCCCCCCC(=O)NCc1ccc(O)c(OC)c1	inactive	
CCCCOCCOC(C)=O	inactive	
Cc1ccc2ccccc2c1C	inactive	
O=C(O)Cc1ccccc1	inactive	
CCOC(=O)CP(=O)(OCC)OCC	inactive	
N#CCc1ccc(Cl)cc1	inactive	
COP(=S)(OC)Oc1ccc(Sc2ccc(OP(=S)(OC)OC)cc2)cc1	inactive	
O=C1C2(Cl)C3(Cl)C4(Cl)C(Cl)(Cl)C5(Cl)C3(Cl)C1(Cl)C5(Cl)C24Cl (stereo not given)	inactive	
Cc1ccccc1C(=O)Nc1cccc(OC(C)C)c1	inactive	
CCCCCCCCSC(=O)Oc1cc(Cl)nnc1-c1ccccc1	inactive	
NNC(=S)NN	inactive	
